Rows were chosen to be rich in hits. Some 2.9% of all compounds tested hit in one or more screens of this group.
Shn3 inh set2: reduction of Shn3 3'UTR firefly luciferase signal, primary screen, Schnurri-3 inhibitor project, cell-based, Clone20 osteoblasts, set 2. Clone20 osteoblast Shn3 3'UTR firefly luciferase, 24 h. 0.52% of 360,000 active. AID 588674, 2011. inhibition, % at 12.5 µM;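 active means mean inhibition of at least 75% with every replicate also reaching 75%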
Peg3 prom inh: Peg3 promoter-driven luciferase inhibitors, primary screen, cell-based, HeLa, luciferase luminescence. HeLa PEG-Prom luciferase reporter, overnight. 1.7% of 360,000 active. inhibition, % at 20 µM;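 active means inhibition of at least 50% at 20 µM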
EBV LMP1 NFkB: EBV LMP1-driven NF-kappaB luciferase reporter inhibitors, primary screen, cell-based, luminescence, single point. LMP1-induced NF-kappaB luciferase reporter cells. inhibition, % at 12.5 µM. 0.69% of 350,000 active. AID 504558, 2011; in the data active means inhibition above about 41%
TRPM1 prom inh: inhibitors of MITF-dependent TRPM1 promoter reporter, primary screen, cell-based, SK-MEL-5, single point, luciferase; SK-MEL-5 TRPM1 promoter luciferase, 24 h; inhibition, % at 12.5 µM; 0.83% of 330,000 active;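 active means mean inhibition across replicates of 60% or more, whatever share of single replicates reaches that level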
KKLEB cytotox: cytotoxicity in KKLEB CF airway cells, primary screen, cytotoxicity control for CF NF-kB inhibitor project, cell-based, uHTS, fluorescence assay plates. activity change (cytotoxicity), % at 5 µM. 0.36% of 360,000 active. KKLEB CF airway cells viability, ATPlite luminescence, overnight; active compounds read low; cells stimulated with P. aeruginosa culture filtrate;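 active means corrected activity change at or below -50% at 5 µM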
CF NFkB block: inhibitors of PAF-induced NF-kB signaling, primary screen, cell-based, GFP fluorescence, uHTS; KKLEB NF-kB-GFP reporter, GFP fluorescence overnight; 0.86% of 360,000 active; inhibition, % at 5 µM; AID 588850, 2011;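 active means at least 50% inhibition at 5 µM, scaled per plate between neutral and stimulator controls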;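 further: PAF is a Pseudomonas aeruginosa culture filtrate used as stimulus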
Of the large screens only hits and unclear results are named; the others gave an inactive call.

O=C(N/N=C(\c1ccccc1)c1cccnc1)c1cccc(F)c1	Shn3 inh set2 95, Peg3 prom inh 53, EBV LMP1 NFkB 46, TRPM1 prom inh 90
O=C(NCCc1ccc(Cl)cc1)C12CC3CC(CC(O)(C3)C1)C2	EBV LMP1 NFkB 58
O=C(CCl)N1CCCC1c1ccc2c(c1)OCCO2 (stereo not drawn)	TRPM1 prom inh 90
Cn1nnnc1Sc1ncnc2scc(-c3ccc(C(F)(F)F)cc3)c12	Peg3 prom inh 97, TRPM1 prom inh 82, KKLEB cytotox -59, CF NFkB block 72
COc1ccc(N=C2NC(=O)/C(=C/c3ccc(O)c(OC)c3)S2)cc1	CF NFkB block 57
NC(CCc1ccccc1)c1csc(Nc2nccc(C(F)(F)F)n2)n1 (stereo not drawn)	none (no result: EBV LMP1 NFkB, TRPM1 prom inh)
CCN(CC)C(=O)CSc1n[nH]c(=O)n1CCc1ccccc1	none
CCCC(=O)N1CCC1(C)C(=O)Nc1ccc(-n2cccc2)cc1 (stereo not drawn)	none (no result: EBV LMP1 NFkB, TRPM1 prom inh)
Oc1ccc(/C=N/Nc2ccnc3cc(Cl)ccc23)cc1O	Peg3 prom inh 74
S=C(Nc1ccc(OCc2ccccc2)cc1)Nc1cccc(Cl)c1Cl	EBV LMP1 NFkB 74
S=C(Nc1ccccc1)Nc1ccc(OCc2ccccc2)cc1	none
COc1ccccc1C=NN=Cc1ccccc1O	EBV LMP1 NFkB 83
O=C(CN1CCN(c2cnn(-c3ccccc3)c(=O)c2Cl)CC1)NC1CCS(=O)(=O)C1 (stereo not drawn)	none
N#Cc1c(N)n(-c2ccc(N)cc2)c2nc3ccccc3nc12	none
COc1ccc([C@H]2C[C@H](O)[C@@H](n3cc(-c4ccc(F)cc4)nn3)CN2Cc2cccs2)cc1	Peg3 prom inh 69 (no result: TRPM1 prom inh)
C/C(=N\NC(=O)c1ccc(NS(=O)(=O)c2cccs2)cc1)c1cccs1	none
COc1ccc(-c2ccc(C(=O)NC3CCCCC3)c3occc23)c(C)c1	none (no result: EBV LMP1 NFkB, TRPM1 prom inh)
CCOc1ccccc1NC(=O)c1nc(S(=O)(=O)Cc2cccc(C)c2)ncc1Cl	Shn3 inh set2 98, Peg3 prom inh 106, EBV LMP1 NFkB 66, TRPM1 prom inh 93, KKLEB cytotox -102, CF NFkB block 87
COc1ccc(C(=O)/C=C/C(=O)N(CC(=O)NC2CCCCC2)Cc2ccccc2OC)c(O)c1	Peg3 prom inh 104, TRPM1 prom inh 103, KKLEB cytotox -63, CF NFkB block 87
Cc1cccc2sc(N(CCCN(C)C)C(=O)c3ccc(C(=O)c4ccccc4)cc3)nc12	Peg3 prom inh 86
O=C(Nc1ccc(N2CCN(C(=O)c3ccco3)CC2)c(Cl)c1)c1cc2ccccc2o1	Shn3 inh set2 90, Peg3 prom inh 100, TRPM1 prom inh 70
O=C(NCCC1=CCCCC1)C1CCC(CNc2nc(=S)[nH]c3ccccc23)CC1 (stereo not drawn)	TRPM1 prom inh 64
CN(C)CCCNc1nc2cc(-c3cccc(C(F)(F)F)c3)sc2c(=O)n1C	Peg3 prom inh 96 (no result: EBV LMP1 NFkB, TRPM1 prom inh)
CCCCCN(C(=O)CCC(=O)OCc1ccc(C(C)(C)C)cc1)c1c(N)n(CCCC)c(=O)[nH]c1=O	none
C[C@@H]1CC2[C@@H]3CC[C@H]4CC(=O)CC[C@]4(C)C3=CC[C@]2(C)[C@@]1(O)C(=O)CO (stereo partly drawn)	none
COc1cc(C(=O)N2CCCC(C)(C(=O)NS(=O)(=O)C3CC3)C2)cc(OC)c1OC (stereo not drawn)	none (no result: EBV LMP1 NFkB, TRPM1 prom inh)
CCn1cc(C(=O)NCc2ccc3c(c2)OCO3)c(=O)c2cc(F)c(N3CCN(C(=O)c4ccco4)CC3)cc21	Peg3 prom inh 50.6
COc1ccc(/C=C/C(=O)c2cc(F)ccc2OC(=O)c2ccccc2)cc1OC	TRPM1 prom inh inconclusive, CF NFkB block 53
CCOc1ccc(NC(=O)N(O)C2(C#N)CCCCC2)cc1	Peg3 prom inh 96
Oc1ccc(/C=N\Nc2cc(N3CCOCC3)nc(N3CCOCC3)n2)c(O)c1	none
Cc1ccccc1NC(=S)NNc1ncc(C(F)(F)F)cc1Cl	none
CN(Cc1ccccc1)C(=O)c1ccc(Nc2nc(C(N)COCc3ccccc3)cs2)nc1 (stereo not drawn)	none (no result: EBV LMP1 NFkB, TRPM1 prom inh)
C#CCn1c(=NC(=O)c2ccc(S(=O)(=O)N3CCc4ccccc4C3)cc2)sc2cc(S(N)(=O)=O)ccc21	Shn3 inh set2 97, Peg3 prom inh 103, TRPM1 prom inh 90, KKLEB cytotox -53, CF NFkB block 52
Cn1c(N)c(C(=O)COC(=O)C2Cc3ccccc3CN2S(C)(=O)=O)c(=O)n(C)c1=O (stereo not drawn)	none (no result: TRPM1 prom inh)
CC(Oc1cc2oc(=O)cc(-c3ccccc3)c2cc1Cl)C(=O)NCC1CCC(C(=O)O)CC1 (stereo not drawn)	none
CCCCCCCCNCCS(=O)(=O)NCCCCCCCC	Peg3 prom inh 95.5
CCOC(=O)C(C(=O)OCC)C(C(=O)OCC)N1CCOCC1 (stereo not drawn)	Peg3 prom inh 106, TRPM1 prom inh 96
Cc1ccc(S(=O)(=O)N2CCC(C(=O)OCC(=O)N3C(C)CCCC3C)CC2)cc1C (stereo not drawn)	none (no result: TRPM1 prom inh)
CN(Cc1ccccc1)C(=O)c1ccc(Nc2nc(C(N)Cc3ccc(C(F)(F)F)cc3)cs2)nc1 (stereo not drawn)	Peg3 prom inh 95 (no result: EBV LMP1 NFkB, TRPM1 prom inh)
COc1cc(OC)c(NC(=O)c2cc3ccccc3cc2O)cc1Cl	none
COc1ccccc1CNC(=O)C1(C)CCN1C(=O)Cc1ccc(-c2ccccc2)cc1 (stereo not drawn)	none (no result: EBV LMP1 NFkB, TRPM1 prom inh)
COc1cccc(CN2CCC2(C)C(=O)NCc2cccc(C(F)(F)F)c2)c1OC (stereo not drawn)	none (no result: EBV LMP1 NFkB, TRPM1 prom inh)
CN1C[C@@H]2C[C@@H](C3=Cc4cc(Cl)ccc4OC3)N3CCC[C@@]23C1=O	none
CCOC(=O)c1c(N)n(-c2ccc(N)cc2)c2nc3ccccc3nc12	none
CN1CCN(c2cc(-c3cc(O)c4ncccc4c3)ccn2)CC1	none
CCOC(=O)c1cc(-c2ccccc2)sc1NC(=O)COC(=O)c1cccc(S(N)(=O)=O)c1	Peg3 prom inh 87.3
Cc1cccc(/C=C2/Sc3ccc(C(=O)NCCCN4CCOCC4)cc3NC2=O)c1	Peg3 prom inh 65
COc1ccc(C(=O)NN(C)c2nc(C(F)(F)F)nc3ccccc23)cc1	CF NFkB block 75
COc1ccc(-c2nc(-c3ccccn3)ncc2S(C)(=O)=O)cc1	none
COc1cccc(C2Nc3ccc4ccccc4c3C3=C2C(=O)CCC3)c1O (stereo not drawn)	TRPM1 prom inh 64
O=C(CSc1nnc(NC(=O)c2ccc3c(c2)OCO3)s1)NCc1ccco1	EBV LMP1 NFkB 47.8
CCCCOC(=O)c1ccc(NC(=O)COC(=O)C2CC2C)cc1 (stereo not drawn)	none (no result: TRPM1 prom inh)
C[C@H]1C[C@H]2[C@@H]3CCC4=CC(=O)C=C[C@]4(C)[C@@]3(Cl)[C@@H](O)C[C@]2(C)[C@@]1(O)C(=O)CO	CF NFkB block 64
NC(=O)C1CCN(C2=C(NS(=O)(=O)c3ccc(Br)cc3)C(=O)c3ccccc3C2=O)CC1	TRPM1 prom inh 68

High-throughput results as filed in PubChem BioAssay.
